HCV inhibitor: blocks hepatitis C virus. Potency, µM (doses to about 41.8 µM), for the others: top-dose activity change, negative = inhibition, actives largely listed as inhibitors. AID 651820. actives 3.4% (n = 340,000). Huh7.5.1 HCVcc-Cre infection, luciferase reporter, 44 h; also: % is scaled to controls: 0 for no effect and ±100 for the full control effect
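Whole-lifecycle infectious HCVcc-Cre system; cells 1,000/well, compound then virus (~0.5 moi) added 4 h after plating, 44 h culture. Luciferase read 15 sec following 15 min substrate incubation, room temp.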
Pf growth 48h: P. falciparum growth inhibition at 48 hours (one generation) | P. falciparum luciferase growth in erythrocytes, 48 h | Potency, µM (titrated, usually from 28.7 µM), for inactives: top-dose activity change, negative = inhibition, usual class: inhibitors | actives 5.9% (n = 310,000) | AID 504832; also: % is scaled to controls: 0 for no effect and ±100 for the full control effect
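Luciferase-expressing parasites in RBCs, 2% Hct / 0.1% parasitemia final; RPMI 1640 + 0.5% Albumax; 37 C, 5% CO2, one generation; luminescence read-out, lower signal = inhibition.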
NS1 function inh: blocks influenza NS1 protein function | actives 0.4% (n = 270,000) | Potency, µM (top dose mostly 46.1 µM), inactives show at the highest dose activity, positive = more growth | AID 2326; calls by dose curve; also: actives are rising curves; nearly all actives have a fitted effect of over 50% in size
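Recovery from NS1-induced slow growth read by OD600 in budding yeast switched to galactose assay medium (pH 6.0, -URA) at 1:100 dilution. Compound 23 nl per well; the matching strain lacking NS1 serves as control.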
Pf growth 96h: inhibits malaria parasite growth, 96 h; actives 6.9% (n = 320,000); P. falciparum luciferase reporter growth, 96 h; Potency, µM (top dose mostly 28.7 µM), for inactives: at the top dose activity change, negative = inhibition, actives largely listed as inhibitors; also: % is scaled to controls: 0 for no effect and ±100 for the full control effect
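Erythrocytes infected with luciferase-expressing P. falciparum were dispensed at 2% hematocrit and 0.05% parasitemia (final), then incubated with compounds 96 hours at 37 C in 5% CO2. Luminescence after detection reagent addition reported growth.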
Vaccinia mCherry: vaccinia inhibition (mCherry reporter) | Potency, µM (series often up to 36.5 µM), for inactives: at the top dose activity change, negative = inhibition, hits mostly inhibitors | actives 0.63% (n = 310,000) | Vaccinia virus mCherry reporter infection, fluorescence; calls by dose curve; tested in A549 cells; also: % is scaled to controls: 0 for no effect and ±100 for the full control effect; nearly all actives have a fitted effect of over 35% in size
Vaccinia Venus: vaccinia inhibition (Venus reporter); Vaccinia virus Venus reporter expression, fluorescence; Potency, µM (titrated, usually from 36.5 µM), for inactives: at the highest dose activity change, negative = inhibition, actives largely listed as inhibitors; actives 0.46% (n = 330,000); AID 720580; calls by dose curve; tested in A549 cells; also: % is scaled to controls: 0 for no effect and ±100 for the full control effect; nearly all actives have a fitted effect of over 30% in size
Active calls of the source: *; i = inactive; ? = inconclusive; . = not tested or not shown; ! = a repeat was not active; [ ] = dose if it differs, or a comment. An excerpt weighted towards active compounds, which were near 11% of everything screened. Unless noted, calls follow the shape of the dose curve; as a rule, active = well fitted inhibition curve with a large enough effect; inconclusive = small, poorly fitted or top-dose-only effect, or another doubt; inactive = no such curve, though single readings can be large or run the other way. Potency is read from the fitted curve at half-maximal effect.

SMILES	HCV inhibitor	Pf growth 48h	NS1 function inh	Pf growth 96h	Vaccinia mCherry	Vaccinia Venus
Cc1ccccc1S(=O)(=O)c1c(C)cc(C)n(C(C)C)c1=O	-22%	-21%	-14%	?	i	-11%
CCN(CC)C(=O)c1cn(CCC#N)nc1-c1ccc2c(c1)OCCO2	16%	0%	.	9%	-1%	-9%
NS(=O)(=O)c1cccc(NC(=O)c2cc(-c3cccs3)nc3ccccc23)c1	-29%	?	0%	?	.	.
CCOc1ccccc1Nc1nc(-c2sc(NC(=O)c3ccccc3)nc2C)cs1	.	7.4µM*	?	?	.	.
O=C1COc2ccc(-c3csc(-c4ccc(F)cc4)n3)cc2N1	.	.	.	.	-14%	-13%
CC(=O)Nc1ccc(OCC(=O)NCCc2ccc(Cl)cc2)cc1	4%	24%	-11%	13µM*	-2%	-9%
COc1cc(/C=N/Nc2ccccn2)ccc1OCC(C)C	8.9µM*	26%	.	?	?	-25%
CCCN1C(=O)/C(=C\C=C2\N(CC)c3ccccc3C2(C)C)SC1=S	?	5.2µM*	-2%	-4%	i	128%
O=C(Cc1cccs1)N1CCCC(c2nc3c(nnn3Cc3ccccc3Cl)c(=O)[nH]2)C1 (configuration not stated)	18%	5.2µM*	-3%	32%	.	.
CCOC(=O)C1CCCN(c2c(NCCN3CCCCC3C)c(=O)c2=O)C1 (configuration not stated)	17%	-4%	-6%	4.7µM*	-8%	-1%
CCOc1ccc(C(=O)NC2CCCCCCC2)cc1	5%	.	.	.	-22%	-18%
CCOc1ccc(C(=O)CSc2nnc3cc(C)c4ccccc4n23)cc1	.	.	.	.	-7%	3%
CN(C)C(=O)CSc1nnc(-c2cc(-c3cccs3)nc3ccccc23)o1	?	-26%	-44%	.	.	5µM*
CN(C)CCOc1ncnc2c1oc1ccccc12	14%	11%	-5%	.	.	.
COc1cc(S(=O)(=O)N2CCC(O)(c3cccc(C(F)(F)F)c3)CC2)ccc1-n1cnnn1	1.6µM*!	10µM*	2%	?	-9%	-27%
Cc1csc(=Nc2cccnc2)n1Cc1ccco1	0.56µM*	-8%	.	?	-5%	-15%
Cc1occc1-c1nnc(-c2cc([N+](=O)[O-])cc([N+](=O)[O-])c2)o1	?	10µM*	22%	29%	-7%	-12%
COc1ccc(CNc2ncnc3c2[nH]c2ccccc23)cc1	5µM*	2.3µM*	-45%	1.7µM*	-4%[7.34 µM]	-21%[7.34 µM]
CC(=O)Nc1nonc1-c1nnc(SCC(=O)Nc2cccc(C)c2C)n1-c1ccccc1	.	.	.	.	-6%	-4%
O=C(c1ccc(Cl)cc1)c1oc2ccccc2c1CS(=O)(=O)c1ccccc1	.	-3%	7%	10µM*	-23%	-16%
CCN(CC)c1ccc(NC(=O)c2sc3nc(-c4ccccc4)cn3c2C)cc1	.	.	.	.	-7%	?
COc1ccc(NC(=O)CCC(=O)NCc2ccco2)c([N+](=O)[O-])c1	7%	1%	26%	129%	.	.
CN(C)C(=O)CSc1nc2ccccc2n1Cc1ccccc1	-5%	1%	0%	?	-10%	-3%
Cc1cc2c(nc1C)CCCN2C[C@@H](C)O/N=C1/[C@H]2CCn3c(=O)n(-c4ccccc4)c(=O)n3[C@H]2[C@H](O)[C@@H]2O[C@H]12	?	?	4%	13µM*	-25%	-25%
Cc1ccc(NC(=O)C(C)N2CCCc3ccccc32)cc1S(=O)(=O)N1CCOCC1 (configuration not stated)	.	.	.	.	-16%	-16%
SMILES	HCV inhibitor	Pf growth 48h	NS1 function inh	Pf growth 96h	Vaccinia mCherry	Vaccinia Venus
O=C(NCCCN1CCCC1=O)c1ccc2c(c1)NC(=O)c1ccccc1S2	8%	.	5%	-13%	-9%	-9%
CC(=O)N1CCCc2cc(S(=O)(=O)N3CCC(C(=O)NCc4ccc(N(C)C)cc4)CC3)ccc21	.	.	.	.	-4%	-12%
CN(C)c1ccc(-c2cccc3nccn23)cc1	.	.	.	.	14%	-18%
CCOC(=O)c1c(C)[nH]c(C2=NNC(=Nc3cccc(Cl)c3)SC2)c1C	?	2.1µM*	-3%	2.1µM*	.	.
Cc1nc(SCC(=O)NCC2CCCO2)c2c3c(sc2n1)CCCC3 (configuration not stated)	-28%	-10%	-9%	8%	i	-19%
CC1CCN(CCCNC(=O)c2ccc3c(=O)n(CCc4ccccc4)c(=O)[nH]c3c2)CC1	8.9µM*	.	-6%	?	.	.
Cc1cc(NC(=O)COC(=O)CCCOc2ccc(Cl)cc2C)no1	18%	.	-8%	?	-21%	-5%
COC(=O)c1cc(-c2cc(OC)ccc2OC)nc2c1c(=O)n(C)c(=O)n2Cc1ccccc1	-9%	?	-42%	2.1µM*	-16%	-5%
FC(F)(F)c1cc(N2CCN(Cc3ccccc3)CC2)c2ccccc2n1	-22%	?	-3%	9.3µM*	i	-13%
Cc1ccc(NC(=O)CCCSc2nc3ccccc3[nH]2)cc1	5%	1%	-23%	-21%	-4%	-13%
Cc1ccc(-c2nc3c(c(=O)c4ccccc4n3C)c(=O)n2-c2ccc(F)cc2)cc1	7%	8.3µM*	-1%	-25%	i	-11%
COc1cccc(/C=C2/CN(C)CC3=C2OC(N)=C(C#N)C3c2cccc(OC)c2)c1 (configuration not stated)	?	13µM*	4%	?	.	0%
Cc1ccc(C(C)C)c(OCc2n[nH]c(=S)o2)c1	10%	18%	-1%	41%	i	-10%
CCCC1CC(C(=O)NC(C(C)Cl)C2OC(SC)C(O)C(O)C2O)N(C)C1 (configuration not stated)	-18%	0.083µM*	-11%	0.0029µM*	-10%	-11%
COc1ccc(Cc2c(O)nc(SCC(=O)c3ccc(OC)cc3)[nH]c2=O)cc1	4%	4%	-2%	-62%[1.15 µM]	-10%	-6%
CC1CCN(S(=O)(=O)c2ccc3ncn(CC(=O)N(C)Cc4ccccc4)c(=O)c3c2)CC1	-6%	?	1%	15µM*	-26%	-17%
CC(NC(=O)c1ccccc1NC(=O)CN1CCN(c2ccccc2O)CC1)c1ccccc1 (configuration not stated)	?	5.9µM*	.	13µM*	?	-25%
O=C(NC1CC1)C1C2C3C4CC5C3C5C4C12 (configuration not stated)	17%	5.9µM*	-14%	7%	-14%	1%
CCN1CCCc2cc(CN(CCN3CCOCC3)C(=S)Nc3cccc(C)c3)ccc21	-38%	?	.	12µM*	?	-12%
